Measurements: PubChem BioAssay AID504652 (National Center for Advancing Translational Sciences (NCATS), 2011)
“And” between values parts separate entries of the source, which are not always exact repeats. Identical values can stand only once. In all, about 360,000 compounds went through this assay and about 11,000 (3.1%) were called active. No stated cut-off is given here; in the data, active means activity change below about -30%; inactive means the rest. The list comes from a sample in which actives are over-represented; it also holds similar structures and randomly drawn compounds.

Molecular target: D(1A) dopamine receptor (Homo sapiens) (UniProt P21728)
Sequence (P21728 whole entry, looked up): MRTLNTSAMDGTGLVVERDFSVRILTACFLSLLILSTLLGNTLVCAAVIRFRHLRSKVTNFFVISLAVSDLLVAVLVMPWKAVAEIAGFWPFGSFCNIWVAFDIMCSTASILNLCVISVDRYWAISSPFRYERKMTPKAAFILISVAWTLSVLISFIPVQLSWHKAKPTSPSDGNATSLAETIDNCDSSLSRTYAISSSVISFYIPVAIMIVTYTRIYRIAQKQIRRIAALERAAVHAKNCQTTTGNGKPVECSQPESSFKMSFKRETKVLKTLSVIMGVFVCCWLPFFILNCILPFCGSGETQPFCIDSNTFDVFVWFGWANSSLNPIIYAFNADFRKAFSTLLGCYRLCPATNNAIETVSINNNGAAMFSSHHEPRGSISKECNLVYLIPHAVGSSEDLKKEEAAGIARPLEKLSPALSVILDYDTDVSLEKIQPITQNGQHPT
Assay: Antagonist of Human D 1 Dopamine Receptor: qHTS
Conditions: HEK293 TREx D1 cells, calcium flux, dopamine EC80; at 10 µM; stronger effect = lower value
Summary of the method: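 Antagonism measured as reduced calcium response to an EC80 dopamine addition following 180 s compound pre-read; cells were inducible HEK293 Trex D1 plated overnight at 30 C, read kinetically at 1 cycle/sec.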
On the % scale 0 is the no-effect control and ±100 the full control effect.

Compound	activity change, negative = inhibition
COc1ccc(CNC(=O)C2CC(c3ccc(C(F)(F)F)cc3)=NO2)cc1 (centres undefined)	-1.82% (inactive)
CC(C)OCCCNc1ncnc2c1[nH]c1ccc(F)cc12	-48.9% (active)
COc1ccc(C(=O)N2CCC(c3nc4ccccc4o3)CC2)cc1	4.96% (inactive)
Cc1nc2c(c(C)nn2-c2ccccc2)c(C)c1CCC(=O)NCCc1ccc(Cl)cc1	-0.289% (inactive)
Cc1cccc(C(=O)Nc2ccc(-c3nc4ccccc4s3)c(C)c2)c1	-25.8% (inactive)
O=S(=O)(c1ccc2c(c1)OCCCO2)N1CCN(S(=O)(=O)c2c(F)cccc2F)CC1	-7.05% (inactive)
CCOC(=O)c1ccc(NC(=O)C2CC(=O)NC(=Nc3ccc(C)c(C)c3)S2)cc1 (centres undefined)	-1.43% (inactive)
COc1cc(OC)cc(C(=O)Nc2ccc3nc(Nc4cccc(C(F)(F)F)c4)cc(C)c3c2)c1	-9.91% (inactive)
COc1ccc(C)cc1NC(=O)CCc1c(C)nn(-c2ccc(N3CCOCC3)nn2)c1C	-25.9% (inactive)
CCc1ccc(-n2nc(C)c3c(C)cc(=O)n(CC(=O)Nc4ccc(F)cc4C)c32)cc1	-6.21% (inactive)
Cc1ccsc1/C=N/n1c(=S)[nH]nc(C)c1=O	0.744% (inactive)
CCCN(CC1COc2ccccc2O1)C(=S)Nc1ccc(C)cc1 (centres undefined)	-12.3% (inactive)
COc1ccc(NC(=O)Cn2c(-c3ccc(OC)cc3)cn(-c3ccc(C)cc3)c2=O)cc1	3.29% (inactive)
O=S(=O)(NCCOc1cccc2cccnc12)c1ccc(F)cc1	6.87% (inactive)
O=C(Nc1nc2ccc(S(=O)(=O)N3CCCC3)cc2s1)C1CCCO1 (centres undefined)	-41.4% (active)
COC(=O)c1ccc2c(c1)N(CC(=O)Nc1ccc(C)c(C)c1)C(=O)c1ccccc1S2	10.3% (inactive)
CCCCNc1ccc(-c2nc(-c3ccncc3)no2)cc1[N+](=O)[O-]	10.8% (inactive)
CC1=NN(C(=O)CCc2ccccc2O)C(O)(C(F)(F)F)C1 (centres undefined)	12.3% (inactive)
O=C1CN(C(=O)Nc2ccccc2C(F)(F)F)C(c2ccccc2)c2c(sc3c2CCCC3)N1 (centres undefined)	-10.2% (inactive)
CC1CN(CCCOc2ccccc2-c2ccccc2)CC(C)O1 (centres undefined)	13.9% (inactive)
COc1cc(CN(CC2CCCO2)C(=O)c2ccccc2F)cc(OC)c1OC (centres undefined)	-5.27% (inactive)
CCOc1ccc(-n2c(C)nc3c(cnn3-c3ccc(C)cc3)c2=O)cc1	10.9% (inactive)
COc1ccc(-c2noc(-c3ccc(N4CCN(c5ccccc5)CC4)c([N+](=O)[O-])c3)n2)cc1OC	-6.01% (inactive)
CCOc1ccc(C(=O)c2cn(Cc3ccc(F)cc3)c3ccc(F)cc3c2=O)cc1	-1.13% (inactive)
O=C(Cc1ccc(S(=O)(=O)N2CCOCC2)s1)NCCC(c1ccccc1)c1ccccc1	2.72% (inactive)
CONC(=O)c1cc(OCC(F)(F)F)ccc1OCC(F)(F)F	8% (inactive)
Cc1ccc(-n2c(=O)c3cccnc3n2CC(=O)NCc2ccc(F)cc2)cc1C	4.39% (inactive)

Compound	activity change, negative = inhibition
Cc1cc(Cl)c(S(=O)(=O)N(C)C)cc1OCC(N)=O	5.54% (inactive)
Cc1ccc(CSc2ccc(S(=O)(=O)N3CCCCC3)cn2)cc1	2.76% (inactive)
CCOC(=O)c1cc(NC(=O)c2ccc(F)cc2)c(=O)n2c1oc1ccccc12	0.884% (inactive)
COc1ccc2oc(=O)c(-c3cn4c(n3)sc3cc(OC)ccc34)cc2c1	2.94% (inactive)
O=C(CC1NCCc2ccccc21)Nc1cccc(Cl)c1 (centres undefined)	-31.7% (active)
COc1cccc(/C=C2\Sc3ccc(C(=O)NCC4CCCO4)cc3N(C)C2=O)c1 (centres undefined)	-38% (active)
Cc1ccc2nc(COc3ccc(N(C)S(=O)(=O)c4ccccc4)cc3)cc(=O)n2c1	-32.1% (active)
Cc1ccccc1OCCSc1nc2ccc(NC(=O)c3ccco3)cc2s1	-30% (inactive)
Cc1cccc(CC(=O)Nc2c3c(nn2-c2cccc(Cl)c2)CS(=O)C3)c1 (centres undefined)	-0.884% (inactive)
COc1ccc(NC(=O)CCCN2C(=O)CCn3nc(-c4cn(C)c5ccccc45)cc32)cc1OC	16% (inactive)
Cc1ccc2c(c1)-c1c(cnn1CC(=O)Nc1ccccc1C#N)CO2	23.7% (inactive)
O=C(Nc1ccc(O)c(-c2nc3ccccc3o2)c1)c1ccc(-c2cccc(Cl)c2)o1	8.95% (inactive)
COc1ccc(C(=O)Nc2ccc(-n3nncc3-c3ccccc3)cc2)cc1OC	-8.31% (inactive)
O=C(CSc1nnc(-c2cccs2)n1Cc1ccco1)c1ccc2c(c1)OCO2	-31.7% (active)
O=C(Nc1nnc(C2CC2)s1)C1=NN(C2CCS(=O)(=O)C2)C(=O)CC1 (centres undefined)	-30.2% (active)
Cn1c(=O)c(=O)n(C)c2cc(S(=O)(=O)NCCN3CCN(c4ccccc4F)CC3)ccc21	-46.1% (active)
Cc1cc(C)cc(NS(=O)(=O)c2ccc3[nH]cc(C(=O)N4CCCCC4)c(=O)c3c2)c1	-3.92% (inactive)
COc1ccc(CNC(=O)Cn2nnc(-c3ccccc3F)n2)cc1	7.31% (inactive)
COc1ccc(-c2ccc(CNCCCN3CCOCC3)o2)cc1Cl	-8.26% (inactive)
CC(=O)c1cc(NC(=O)c2ccccc2)c(=O)oc1/C=C/N(C)C	0.591% (inactive)
CCC(=O)N1CCc2cc(S(=O)(=O)NC(Cc3ccccc3)C(=O)NCc3ccccc3)ccc21 (centres undefined)	-62% (active)
O=C(CCc1ccccc1)Nc1ncc([N+](=O)[O-])s1	-30% (active)
COc1ccc(-n2c(C)nc3c(cnn3-c3ccc(F)cc3)c2=O)cc1	-26.8% (inactive)
CC(=O)NCCn1c(SCC(=O)Nc2ccc(C)cc2)nc2ccccc2c1=O	1.17% (inactive) and -18.8% (inactive)
COc1ccc(C(=O)Nc2nonc2-c2ccc(OC)c(OC)c2)cc1Cl	0.206% (inactive)
Cc1ccccc1C(=O)Nc1cc(C)c(O)c(-c2nc3ccccc3o2)c1	5.18% (inactive)
CCOC(=O)C1CCN(C(=O)CSc2c3c(nc4ccc(Cl)cc24)CCCC3)CC1	-13.5% (inactive)
